This passage reports outcome and AC50 results from PubChem BioAssay (EPA / NIEHS).

Inconclusive results are not listed. Calls of active or inactive are those of the source. How the source made its calls, unless noted: active means hit-call score of the fitted dose curve at least 0.9, where 1 is the maximum; inactive means score below 0.9.

For assay [1], the target named is Hepatocyte nuclear factor 3-beta (Homo sapiens) (UniProt Q9Y261). Nature of the assay: ATG_FoxA2_CIS: Attagene CIS-FACTORIAL HepG2 Assay for human Forkhead box A2 (FOXA2) (AID 2282942). The following applies: HepG2 cis-reporter transcription factor activity, 24 h; actives raise or lower the signal. The essentials: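 Endogenous transcription factor activity was read in HepG2 cells carrying transiently transfected cis-promoter reporter units. After 24 h dosing, reporter mRNA was quantified by RT-PCR and capillary electrophoresis, and values fitted bidirectionally versus DMSO.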
Chain of Hepatocyte nuclear factor 3-beta (Homo sapiens) (Q9Y261 whole entry, looked up): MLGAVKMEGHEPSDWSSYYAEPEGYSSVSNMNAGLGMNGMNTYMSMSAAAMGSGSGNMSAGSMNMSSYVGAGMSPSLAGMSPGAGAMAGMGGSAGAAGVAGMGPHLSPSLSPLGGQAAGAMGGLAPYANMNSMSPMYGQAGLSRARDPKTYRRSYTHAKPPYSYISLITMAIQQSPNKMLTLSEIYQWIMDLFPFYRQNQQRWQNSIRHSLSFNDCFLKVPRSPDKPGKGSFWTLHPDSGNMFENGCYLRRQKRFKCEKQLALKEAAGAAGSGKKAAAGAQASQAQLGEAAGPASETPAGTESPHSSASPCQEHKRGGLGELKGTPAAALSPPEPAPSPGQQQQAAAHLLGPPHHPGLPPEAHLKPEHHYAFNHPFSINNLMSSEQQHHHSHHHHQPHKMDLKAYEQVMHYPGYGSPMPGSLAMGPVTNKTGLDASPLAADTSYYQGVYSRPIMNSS

In assay [2] the target is Heat shock factor protein 1 (Homo sapiens) (UniProt Q00613). Nature of the assay: ATG_HSE_CIS: Attagene CIS-FACTORIAL HepG2 Assay for human Heat Shock Transcription Factor 1 (HSE) (AID 2282953). The following applies: HepG2 HSE cis-reporter, Attagene RNA transcription; actives raise or lower the signal. The essentials: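 Using HepG2 with transfected cis-driven reporter constructs, compound effects on endogenous factor activity are scored as reporter mRNA change at 24 h. Detection: RT-PCR, HpaI digestion, capillary electrophoresis; bidirectional fitting to DMSO.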
Chain of Heat shock factor protein 1 (Homo sapiens) (Q00613 whole entry, looked up): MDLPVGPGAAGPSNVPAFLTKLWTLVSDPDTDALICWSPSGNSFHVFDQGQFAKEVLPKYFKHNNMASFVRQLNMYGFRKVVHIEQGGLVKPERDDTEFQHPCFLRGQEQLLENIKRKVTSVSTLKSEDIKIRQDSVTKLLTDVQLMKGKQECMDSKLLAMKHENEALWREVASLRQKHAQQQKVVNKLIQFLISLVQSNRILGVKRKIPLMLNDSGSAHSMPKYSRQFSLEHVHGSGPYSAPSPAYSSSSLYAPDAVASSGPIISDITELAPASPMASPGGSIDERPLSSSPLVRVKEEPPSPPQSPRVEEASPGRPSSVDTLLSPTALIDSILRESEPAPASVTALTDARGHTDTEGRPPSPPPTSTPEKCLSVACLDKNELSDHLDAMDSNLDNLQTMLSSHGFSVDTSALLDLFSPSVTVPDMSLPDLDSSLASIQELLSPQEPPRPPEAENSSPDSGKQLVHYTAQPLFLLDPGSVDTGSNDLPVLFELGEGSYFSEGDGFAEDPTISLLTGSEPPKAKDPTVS

Assay [3] is described as follows: ATG_RORE_CIS: Attagene CIS-FACTORIAL HepG2 Assay for human RAR-related Orphan Receptor Element (RORE) (AID 2282959). The note with it: HepG2 Attagene cis-factorial RORE reporter, mRNA; actives raise or lower the signal. The essentials: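 Cells were HepG2 carrying transfected cis-regulated reporter constructs, dosed for 24 hours. Total RNA was reverse-transcribed and reporter cDNA amplified, fluorescently labeled and sized by capillary electrophoresis. Activity was fitted bidirectionally relative to DMSO.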

The nature of assay [4]: ATG_Sox_CIS: Attagene CIS-FACTORIAL HepG2 Assay for human SRY-box transcription factor (SOX) (AID 2282960). The note with it: HepG2 Attagene cis-factorial SOX reporter, mRNA; actives raise or lower the signal. The essentials: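 Transient MRTU transfection of HepG2; 24 h compound incubation; TriZol RNA, oligo(dT) RT, PCR, 6-FAM primer extension, HpaI cut, CE. Bidirectional fit, DMSO = baseline.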

Assay [5] deals with Transcription factor Sp1 (Homo sapiens) (UniProt P08047). Nature of the assay: ATG_Sp1_CIS: Attagene CIS-FACTORIAL HepG2 Assay for human Specificity Protein 1 (Sp1) (AID 2282961). The note with it: HepG2 Sp1 cis-reporter transcription, actives raise or lower the signal. The essentials: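 Endogenous Sp1 activity was gauged in human liver HepG2 cells bearing transfected reporter units under a cis-regulating promoter. After 24 h dosing, reporter mRNA was quantified by RT-PCR with capillary electrophoresis, and activity fitted bidirectionally versus DMSO.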
Chain of Transcription factor Sp1 (Homo sapiens) (P08047 whole entry, looked up): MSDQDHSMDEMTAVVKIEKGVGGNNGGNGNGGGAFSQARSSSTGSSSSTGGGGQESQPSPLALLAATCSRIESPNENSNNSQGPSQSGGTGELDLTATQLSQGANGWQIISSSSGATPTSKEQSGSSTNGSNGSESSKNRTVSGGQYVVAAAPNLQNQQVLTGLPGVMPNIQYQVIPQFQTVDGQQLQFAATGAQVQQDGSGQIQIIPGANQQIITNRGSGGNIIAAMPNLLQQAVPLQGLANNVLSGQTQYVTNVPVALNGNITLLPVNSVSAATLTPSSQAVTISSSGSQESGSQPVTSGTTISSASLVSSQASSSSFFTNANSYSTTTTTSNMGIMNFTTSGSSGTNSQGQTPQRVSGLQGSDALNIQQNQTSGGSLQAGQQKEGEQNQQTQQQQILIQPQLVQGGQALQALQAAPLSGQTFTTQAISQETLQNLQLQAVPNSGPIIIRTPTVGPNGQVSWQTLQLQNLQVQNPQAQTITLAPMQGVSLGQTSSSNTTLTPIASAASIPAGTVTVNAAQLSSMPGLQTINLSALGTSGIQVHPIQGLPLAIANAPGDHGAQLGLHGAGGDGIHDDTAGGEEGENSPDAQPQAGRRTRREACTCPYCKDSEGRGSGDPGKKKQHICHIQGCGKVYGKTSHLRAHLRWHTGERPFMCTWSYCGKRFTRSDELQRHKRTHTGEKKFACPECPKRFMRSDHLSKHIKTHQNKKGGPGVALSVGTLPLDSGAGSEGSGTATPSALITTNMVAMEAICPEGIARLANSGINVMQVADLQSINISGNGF

A short description of assay [6]: ATG_SREBP_CIS: Attagene CIS-FACTORIAL HepG2 Assay for human Sterol Regulatory Element Binding (SREBP) (AID 2282962). The following applies: HepG2 Attagene cis-factorial SREBP reporter, mRNA; actives raise or lower the signal. The essentials: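 HepG2 cells transiently transfected with multiplexed cis-promoter reporter units sensing endogenous transcription factors; reporter mRNA measured 24 h after dosing by RT-PCR, 6-FAM labeling, HpaI digestion and capillary electrophoresis. Bidirectional fit versus DMSO.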

The target of assay [7] is Signal transducer and activator of transcription 3 (Homo sapiens) (UniProt P40763). Nature of the assay: ATG_STAT3_CIS: Attagene CIS-FACTORIAL HepG2 Assay for human Signal Transducer and Activator of Transcription 3 (STAT3) (AID 2282963). The note with it: HepG2, Attagene cis-factorial STAT3 reporter transcription; actives raise or lower the signal. The essentials: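 HepG2 cells transiently transfected with multiple cis-element-driven reporter units report endogenous transcription factor activity. After 24 h compound exposure, reporter mRNA is measured by RT-PCR, 6-FAM labelling, HpaI digestion and capillary electrophoresis. Fitted bidirectionally versus DMSO.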
Chain of Signal transducer and activator of transcription 3 (Homo sapiens) (P40763 whole entry, looked up): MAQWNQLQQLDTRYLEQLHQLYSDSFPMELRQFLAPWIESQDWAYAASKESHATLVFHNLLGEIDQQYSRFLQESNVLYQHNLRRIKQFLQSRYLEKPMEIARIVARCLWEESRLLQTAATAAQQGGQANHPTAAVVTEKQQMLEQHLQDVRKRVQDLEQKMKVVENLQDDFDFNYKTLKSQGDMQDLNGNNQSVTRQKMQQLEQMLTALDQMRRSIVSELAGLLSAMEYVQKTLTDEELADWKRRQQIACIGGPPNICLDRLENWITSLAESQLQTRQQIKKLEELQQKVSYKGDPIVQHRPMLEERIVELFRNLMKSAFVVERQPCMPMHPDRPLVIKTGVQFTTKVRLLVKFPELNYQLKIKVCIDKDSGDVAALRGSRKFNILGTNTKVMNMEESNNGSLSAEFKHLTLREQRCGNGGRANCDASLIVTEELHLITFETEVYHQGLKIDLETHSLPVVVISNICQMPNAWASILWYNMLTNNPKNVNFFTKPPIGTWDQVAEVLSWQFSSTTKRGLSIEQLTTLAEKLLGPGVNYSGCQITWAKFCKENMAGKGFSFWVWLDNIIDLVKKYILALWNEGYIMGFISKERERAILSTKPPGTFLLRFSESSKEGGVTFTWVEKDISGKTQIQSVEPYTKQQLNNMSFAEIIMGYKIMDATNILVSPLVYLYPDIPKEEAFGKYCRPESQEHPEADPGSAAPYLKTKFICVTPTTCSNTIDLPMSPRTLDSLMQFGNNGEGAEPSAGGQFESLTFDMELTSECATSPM

Assay [8] is described as follows: ATG_TA_CIS: Attagene CIS-FACTORIAL HepG2 Assay for human TA Basal Promoter (AID 2282964). The following applies: HepG2 Attagene CIS-factorial TA basal promoter reporter; actives raise or lower the signal. The essentials:
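Transient MRTU transfection of HepG2 preceded 24 h compound exposure. Reporter mRNA levels were then read by RT-PCR with capillary electrophoresis, and this background-control endpoint was fitted bidirectionally to DMSO.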

Assay [9] is described as follows: ATG_TCF_b_cat_CIS: Attagene CIS-FACTORIAL HepG2 Assay for human T-Cell-Factor with beta-catenin (TCF/b-cat) (AID 2282965). The note with it: HepG2 TCF/beta-catenin cis-reporter transcription, actives raise or lower the signal. The essentials:
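HepG2 cells transiently transfected with cis-promoter-driven multiplexed reporter units; reporter mRNA measured 24 h after dosing by RT-PCR, FAM labelling, HpaI digestion and capillary electrophoresis. Bidirectional fitting relative to DMSO baseline.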

The nature of assay [10]: ATG_TAL_CIS: Attagene CIS-FACTORIAL HepG2 Assay for human TAL Basal Promoter (AID 2282966).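 Further: background control endpoint measuring basal TAL promoter reporter mRNA not a specific factor.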 The following applies: HepG2 Attagene cis-factorial TAL promoter reporter; actives raise or lower the signal. The essentials: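 In this cell-based multiplex, HepG2 liver cells bearing cis-promoter reporter constructs are dosed for 24 hours. Total RNA is reverse-transcribed and amplified, labelled fragments are sized by capillary electrophoresis, and signal changes are fitted bidirectionally versus DMSO.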

The nature of assay [11]: ATG_VDRE_CIS: Attagene CIS-FACTORIAL HepG2 Assay for human Vitamin D Receptor Element (VDRE) (AID 2282968). The following applies: HepG2 VDRE cis-reporter transcription, actives raise or lower the signal. The essentials: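 Transiently transfected HepG2 cells carrying cis-regulated reporter transcription units were exposed for 24 h. Reporter mRNA was measured by RT-PCR with fluorescent labelling and capillary electrophoresis, and fitted in both directions against DMSO.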

The target of assay [12] is Transcriptional activator Myb (Homo sapiens) (UniProt P10242). Nature of the assay: ATG_Myb_CIS: Attagene CIS-FACTORIAL HepG2 Assay for human Myeloblastosis (Myb) Proto-Oncogene Transcription Factor (AID 2282986). The following applies: HepG2 Attagene CIS-FACTORIAL Myb reporter transcription; actives raise or lower the signal. The essentials: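 Steps: transfect HepG2 with cis-regulated reporter units; dose with chemical for 24 h; isolate RNA, reverse-transcribe, PCR-amplify and FAM-label reporter sequences; digest with HpaI; resolve by capillary electrophoresis. Activity fitted in both directions relative to DMSO.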
Chain of Transcriptional activator Myb (Homo sapiens) (P10242 whole entry, looked up): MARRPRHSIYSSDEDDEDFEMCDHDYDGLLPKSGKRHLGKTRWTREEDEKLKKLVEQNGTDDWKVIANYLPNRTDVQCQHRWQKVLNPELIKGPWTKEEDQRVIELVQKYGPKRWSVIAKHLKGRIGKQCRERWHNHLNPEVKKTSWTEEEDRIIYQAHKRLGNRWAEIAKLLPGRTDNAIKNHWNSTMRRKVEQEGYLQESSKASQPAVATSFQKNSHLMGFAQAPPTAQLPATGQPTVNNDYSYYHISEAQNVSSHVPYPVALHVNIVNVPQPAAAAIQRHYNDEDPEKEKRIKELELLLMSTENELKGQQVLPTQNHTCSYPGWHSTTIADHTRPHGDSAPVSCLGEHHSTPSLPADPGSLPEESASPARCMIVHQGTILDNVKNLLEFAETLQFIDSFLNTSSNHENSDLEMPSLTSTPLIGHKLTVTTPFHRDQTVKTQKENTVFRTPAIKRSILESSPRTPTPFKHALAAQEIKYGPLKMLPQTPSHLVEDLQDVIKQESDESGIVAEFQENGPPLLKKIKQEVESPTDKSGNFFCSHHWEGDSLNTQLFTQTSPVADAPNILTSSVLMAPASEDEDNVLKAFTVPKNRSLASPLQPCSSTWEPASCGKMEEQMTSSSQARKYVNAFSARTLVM

Assay [13] deals with Nuclear respiratory factor 1 (Homo sapiens) (UniProt Q16656). Nature of the assay: ATG_NRF1_CIS: Attagene CIS-FACTORIAL HepG2 Assay for human Nuclear Respiratory Factor 1 (NRF1) Orphan Gene (AID 2282987). The following applies: HepG2 NRF1 cis-element reporter, Attagene multiplex; actives raise or lower the signal. The essentials:
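Fluorescence intensity of labelled reporter cDNA fragments, resolved by capillary electrophoresis, served as readout for NRF1 cis-element activity. Transiently transfected HepG2 cells were dosed for 24 hours; activity in either direction was fitted against DMSO negative control.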

A short description of assay [14]: ATG_NFI_CIS: Attagene CIS-FACTORIAL HepG2 Assay for human Nuclear Factor I (NFI) (AID 2282989). The following applies: HepG2 cis-regulatory reporter, NFI response element transcription; actives raise or lower the signal. The essentials:
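Reporter transcription driven by endogenous transcription factors in HepG2 cells; 24 h treatment. Quantitation by labelled RT-PCR fragments on capillary electrophoresis, gain- or loss-of-signal relative to DMSO.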

The target of assay [15] is Myc proto-oncogene protein (Homo sapiens) (UniProt P01106). Nature of the assay: ATG_Myc_CIS: Attagene CIS-FACTORIAL HepG2 Assay for human Myelocytomatosis (Myc) Proto-Oncogene Transcription Factor (AID 2282990). The note with it: HepG2, Attagene cis-reporter transcription factor activity; actives raise or lower the signal. The essentials:
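Transiently transfected HepG2 cells bearing cis-promoter reporter units for endogenous transcription factors; 24 h exposure. Reporter mRNA measured by RT-PCR, 6-FAM primer extension, HpaI cut and capillary electrophoresis; bidirectional fit relative to DMSO.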

The nature of assay [16]: ATG_NRF2_ARE_CIS: Attagene CIS-FACTORIAL HepG2 Assay for human Nuclear Factor Erythroid 2 Related Factor 2 (NFR2) response to Antioxidant Response Elements (ARE) (AID 2282992).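 On AC50: reporter mRNA level measured by RT-PCR and capillary electrophoresis fluorescence.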 The note with it: HepG2 Attagene ARE/NRF2 reporter, transcription factor activity; actives raise or lower the signal. The essentials: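 HepG2 cells transiently transfected with multiplexed cis-element reporter constructs, 24 h after chemical dosing; reporter mRNA quantified by RT-PCR, fluorescent primer extension, HpaI digestion and capillary electrophoresis. Bidirectional fit relative to DMSO.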

Assay [17] can be described thus: ATG_Oct_MLP_CIS: Attagene CIS-FACTORIAL HepG2 Assay for human Octamer-Binding Transcription Factor (Oct) (AID 2282993). The following applies: HepG2 Attagene cis-factorial Oct reporter, mRNA; actives raise or lower the signal. The essentials: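 Transfected HepG2 cells, 24 h treatment. Reporter mRNA quantified by RT-PCR–capillary electrophoresis; bidirectional fitting against DMSO.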

In assay [18] the target is Cellular tumor antigen p53 (Homo sapiens) (UniProt P04637). Nature of the assay: ATG_p53_CIS: Attagene CIS-FACTORIAL HepG2 Assay for human p53 Transcription Factor (AID 2282994). The note with it: HepG2 p53 cis-element reporter, Attagene mRNA; actives raise or lower the signal. The essentials:
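HepG2 cells transiently transfected with cis-regulated multiple reporter transcription units, dosed 24 h. Reporter mRNA measured by RT-PCR, 6-FAM primer extension, HpaI digestion and capillary electrophoresis; bidirectional fit relative to DMSO.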

In assay [19] the target is Nuclear receptor subfamily 1 group I member 2 (Homo sapiens) (UniProt O75469). Nature of the assay: ATG_PXR_TRANS: Attagene TRANS-FACTORIAL HepG2 Assay for human Pregnane X Receptor (PXR) (AID 2283008; active means hit-call score of the fitted dose curve at least 0.9, where 1 is the maximum). The essentials: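 HepG2 cells transiently transfected with GAL4-UAS reporter units and PXR-Gal4 chimera, exposed 24 h. Reporter mRNA quantified by RT-PCR, fluorescent labelling, HpaI digestion and capillary electrophoresis; gain of signal vs DMSO.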
Chain of Nuclear receptor subfamily 1 group I member 2 (Homo sapiens) (O75469 whole entry, looked up, the tested form may be a part): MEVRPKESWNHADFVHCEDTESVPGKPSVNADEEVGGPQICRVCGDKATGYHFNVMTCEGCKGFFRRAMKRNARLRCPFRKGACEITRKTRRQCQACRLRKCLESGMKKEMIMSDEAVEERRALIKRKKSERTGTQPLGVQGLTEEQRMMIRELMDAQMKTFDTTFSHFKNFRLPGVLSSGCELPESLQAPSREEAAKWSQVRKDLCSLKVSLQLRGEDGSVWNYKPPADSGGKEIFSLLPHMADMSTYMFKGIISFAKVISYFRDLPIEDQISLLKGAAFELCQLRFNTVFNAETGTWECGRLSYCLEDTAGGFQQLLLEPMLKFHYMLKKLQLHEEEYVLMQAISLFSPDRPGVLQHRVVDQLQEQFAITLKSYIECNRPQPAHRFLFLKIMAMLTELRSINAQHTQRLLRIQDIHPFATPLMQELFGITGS

Assay [20] in a line: ATG_XTT_Cytotoxicity: Cytotoxicity Assessment in the Attagene TRANS-FACTORIAL HepG2 Assay (AID 2283584; active means hit-call score of the fitted dose curve at least 0.9, where 1 is the maximum;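 on AC50: cells exposed to compound for 24 h before reading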). The essentials: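 XTT readout of cell number in transfected HepG2 cells, 24 h post-dosing; DMSO serves as negative control and baseline, with activity taken as loss of viability signal.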

Chain of Myc proto-oncogene protein (Homo sapiens) (P01106 whole entry, looked up): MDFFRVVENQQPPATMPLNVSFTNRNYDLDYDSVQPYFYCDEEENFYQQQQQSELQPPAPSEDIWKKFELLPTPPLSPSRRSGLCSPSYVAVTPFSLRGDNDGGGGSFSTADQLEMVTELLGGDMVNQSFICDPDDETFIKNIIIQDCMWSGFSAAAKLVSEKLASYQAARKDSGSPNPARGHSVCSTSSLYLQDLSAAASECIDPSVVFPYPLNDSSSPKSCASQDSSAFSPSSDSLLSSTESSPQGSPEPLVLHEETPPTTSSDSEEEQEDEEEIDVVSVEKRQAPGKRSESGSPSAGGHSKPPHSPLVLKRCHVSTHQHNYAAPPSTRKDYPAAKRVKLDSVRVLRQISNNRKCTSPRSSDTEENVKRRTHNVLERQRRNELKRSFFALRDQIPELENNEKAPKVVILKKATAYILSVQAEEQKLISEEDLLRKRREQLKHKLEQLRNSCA
Chain of Nuclear respiratory factor 1 (Homo sapiens) (Q16656 whole entry, looked up, the tested form may be a part): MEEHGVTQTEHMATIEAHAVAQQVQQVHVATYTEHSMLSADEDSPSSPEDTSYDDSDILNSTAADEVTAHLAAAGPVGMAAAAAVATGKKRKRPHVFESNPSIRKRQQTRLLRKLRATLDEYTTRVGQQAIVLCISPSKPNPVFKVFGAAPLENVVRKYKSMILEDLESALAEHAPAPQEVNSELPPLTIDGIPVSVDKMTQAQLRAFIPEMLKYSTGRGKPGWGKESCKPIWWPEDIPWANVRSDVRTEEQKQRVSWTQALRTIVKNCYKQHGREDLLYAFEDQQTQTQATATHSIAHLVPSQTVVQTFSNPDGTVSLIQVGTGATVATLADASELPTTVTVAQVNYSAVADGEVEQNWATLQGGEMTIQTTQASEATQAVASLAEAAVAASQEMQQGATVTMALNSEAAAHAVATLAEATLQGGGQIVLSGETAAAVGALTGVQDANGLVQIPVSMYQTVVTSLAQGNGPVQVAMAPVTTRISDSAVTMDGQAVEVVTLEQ
Chain of Cellular tumor antigen p53 (Homo sapiens) (P04637 whole entry, looked up): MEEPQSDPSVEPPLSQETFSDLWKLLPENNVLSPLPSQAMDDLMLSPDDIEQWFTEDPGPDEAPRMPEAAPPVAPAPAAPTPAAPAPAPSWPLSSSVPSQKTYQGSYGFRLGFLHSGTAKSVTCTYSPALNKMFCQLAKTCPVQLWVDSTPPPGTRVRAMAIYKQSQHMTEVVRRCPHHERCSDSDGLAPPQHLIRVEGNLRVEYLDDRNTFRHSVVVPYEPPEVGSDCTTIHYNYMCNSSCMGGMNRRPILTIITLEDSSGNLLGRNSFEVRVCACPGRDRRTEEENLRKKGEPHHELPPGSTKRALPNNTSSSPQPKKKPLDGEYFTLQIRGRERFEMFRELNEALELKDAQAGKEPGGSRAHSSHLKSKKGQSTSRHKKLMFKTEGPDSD

Turning to `CN(C)CCCN1c2ccccc2CCc2ccc(Cl)cc21`, the compound was classed as inactive in assay [1], in [2], in [3], in assay [5], in assay [7] and in [8]. Further, the call in assay [10], in assay [12], in [13], in assay [14], in assay [15] and in [17] was inactive. Also, the result in assay [19] was inactive. Further, the AC50 in [4] was 11.1 µM (active); in assay [6], 15.8 µM (active); in assay [9] it was 7.29 µM (active); in assay [11], 10.4 µM (active); in assay [16], 17.7 µM (active); in [18], 4.07 µM (active). In assay [20], the AC50 is 25.7 µM (active).

Turning to `F[B-](F)(F)F`, the call in assay [1], in [2], in [3], in assay [4], in assay [5] and in [6] was inactive. Moreover, the result in assay [7], in assay [8], in assay [9], in assay [10], in [11] and in [12] was inactive. In addition, the call in assay [13], in [14], in [15], in [16], in assay [17] and in assay [19] was inactive.

As to `C[C@H]1C[C@H]2[C@@H]3CCC4=CC(=O)C=C[C@]4(C)[C@@]3(F)[C@@H](O)C[C@]2(C)[C@@]1(O)C(=O)CO`, the result in assay [1], in [2], in assay [3], in assay [4], in [5] and in [6] was inactive. Besides, the compound was classed as inactive in assay [7], in assay [10], in assay [13], in [14], in [15] and in assay [17]. Besides, the result in assay [20] was inactive. For the same compound, the half-maximal activity concentration (AC50) is 100 µM (active) in [8]; 150 µM (active) in [9]; 180 µM (active) in [12]; 100 µM (active) in [16]; 39.4 µM (active) in [18]; 0.685 µM (active) in assay [19].

By AC50 is commonly meant the concentration giving half of the maximal activity seen.
